Screening data as filed in PubChem.
FID counter: fluorescent intercalator displacement, NS3 helicase counter-screen. DNA fluorescent intercalator displacement, fluorescence. inhibition, % at 7.9 µM. hit rate 0.17% among 290,000; in the data active means inhibition above about 37%;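 further: 0% = vehicle and 100% = reference compound; higher means more ethidium bromide displaced from hairpin DNA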
Ba/F3 V617F tox: lowers viability of Ba/F3 cells expressing EpoR and JAK2V617F; inhibition, % at 5.6 µM; hit rate 1.1% among 220,000; ATP luminescence; AID 1446;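 active means inhibition above the campaign mean plus 3 SD over all tested compounds, cut at about 24% in these data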;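 further: cytokine-independent growth of Ba/F3 cells driven by EpoR plus mutant JAK2; 0% = DMSO-treated cells and 100% = JAK inhibitor I control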
GPR7 antagonist: antagonists of human GPR7 (neuropeptides B/W receptor 1) | P48145 | GPR7-expressing cells, fluorescence antagonist assay | inhibition, % at 4.4 µM | hit rate 1.1% among 290,000; in the data active means inhibition above about 16%, passing the limit was not always enough;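 further: cells stimulated with the agonist NPW; 0% = agonist with vehicle and 100% = vehicle without agonist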
Target sequence (P48145 whole entry, looked up): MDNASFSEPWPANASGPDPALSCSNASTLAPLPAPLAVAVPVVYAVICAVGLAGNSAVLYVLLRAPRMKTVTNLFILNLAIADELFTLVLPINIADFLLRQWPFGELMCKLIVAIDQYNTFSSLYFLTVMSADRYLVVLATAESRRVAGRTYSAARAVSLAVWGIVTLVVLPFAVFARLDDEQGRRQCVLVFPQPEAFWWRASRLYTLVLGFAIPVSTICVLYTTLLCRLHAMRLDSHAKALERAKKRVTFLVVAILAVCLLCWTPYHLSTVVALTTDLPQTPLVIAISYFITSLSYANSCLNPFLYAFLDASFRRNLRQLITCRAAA
IEC-6 tox: counter-screen for KLF5 inhibitors: cytotoxicity in IEC-6 cells. IEC-6 cytotoxicity, luminescence viability. inhibition, % at 5 µM. hit rate 0.78% among 290,000. AID 1825;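 further: 0% = plate median of test compound wells and 100% = cytotoxic reference compound wells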
KLF5 inh: inhibitors of KLF5 expression; DLD-1 KLF5 promoter-luciferase reporter, luminescence; inhibition, % at 5 µM; hit rate 0.23% among 290,000; AID 1700;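 active means inhibition above a per-plate limit of that plate's mean compound inhibition plus 3 SD, cut at about 60% in these data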;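 further: 0% = DMSO wells and 100% = LY294002 at 200 µM; higher means less KLF5 promoter-driven luciferase light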
BaF3 parental: parental Ba/F3 viability inhibition as JAK2V617F counter-screen; inhibition, % at 5.6 µM; AID 1486; CellTiter-Glo ATP luminescence; hit rate 1.1% among 220,000;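 active means inhibition above a per-campaign cutoff, the mean inhibition of all tested compounds plus 3 SD, cut at about 27% in these data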;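 further: 0% = DMSO wells and 100% = JAK Inhibitor I control wells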
GPR7 antag conf: confirmation of human GPR7 antagonists. shares compounds with GPR7 antagonist. GPR7-expressing cells, calcium fluorescence antagonist mode. inhibition, % at 4.4 µM. hit rate 52% among 2,400. AID 1952; in the data active means inhibition above about 24%;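 further: stimulated with the GPR7 agonist NPW; 0% = agonist plus vehicle and 100% = vehicle alone without agonist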
MCHR1 antag: MCHR1 (human) antagonism in GPR7 counter-screen. shares compounds with GPR7 antagonist. MCHR1-expressing cells, fluorescence antagonist assay. inhibition, % at 4.4 µM. hit rate 62% among 2,400;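 further: 0% = vehicle with agonist and 100% = vehicle without agonist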
An asterisk follows results filed as active; x = not tested or not shown. Rows were chosen to be rich in hits. Some 2.6% of all compounds tested hit in one or more screens of this group. Unless noted, no stated cut-off is given here; in the data, active means inhibition above about 22%; inactive means the rest.

SMILES | FID counter | Ba/F3 V617F tox | GPR7 antagonist | IEC-6 tox | KLF5 inh | BaF3 parental | GPR7 antag conf | MCHR1 antag
Cc1cc(C(C)(C)C)cc(C)c1Cn1c2[n+](c3ccc(C(F)(F)F)cc31)CCCCC2 | 24 | 49* | 33* | 5 | 8 | 53* | 29* | 32*
Cc1ccc(-c2cn(-c3ccccc3F)c(=S)[nH]2)cc1 | -19 | x | -8 | -5 | -130 | x | x | x
O=C(/C=C/c1ccc([N+](=O)[O-])s1)N1CCN(c2ccccc2)CC1 | -14 | x | 26* | -6 | -24 | x | 6 | 5
Nc1nonc1C(=O)NCCNCc1ccccc1OCc1ccccc1F | 21 | 4 | 29* | 2 | 10 | 7 | 36* | 33*
O=C(OCC(=O)N1CCN(C(=O)c2ccco2)CC1)c1cc(-c2ccc(Cl)c(Cl)c2Cl)nc2ccccc12 | -3 | 2 | -12 | -1 | -5 | 6 | x | x
CC1(C)OC(=O)C=C(CC2NS(=O)(=O)OC3CCCCC23)O1 (configuration not stated) | -4 | x | -3 | -2 | -5 | x | x | x
COCCN1Cc2cccc(C(=O)NCC3CCN(CC(C)C)C3)c2C1=O (configuration not stated) | 2 | 7 | 15 | 1 | -4 | 9 | x | x
Cc1nc(NCCO)c(C#N)c2c1COC(C)(C)C2 | 0 | 3 | 26* | -1 | -16 | 8 | -21 | -5
O=C(c1cccc([N+](=O)[O-])c1)N1CCN(c2cccc(Cl)c2)CC1 | -18 | 1 | 23* | 8 | -13 | 6 | 31* | 24*
COc1ccc(C(=O)Nc2ccccc2C)cc1S(=O)(=O)N1CCOCC1 | -8 | x | -10 | 2 | -11 | x | x | x
CN(C(=O)CN1C(=O)C2C3CC(C(Br)C3Br)C2C1=O)C1CCCCC1 (configuration not stated) | -22 | x | 23* | -4 | -14 | x | 39* | 4
Cc1cc(N2CCOCC2)nc(NCc2ccccc2)n1 | 0 | 2 | 23* | 9 | -3 | 6 | 60* | 72*
c1ccc(OCCSc2nnnn2-c2ccccc2)cc1 | -13 | 1 | 31* | 5 | -139 | 4 | 10 | 35*
CCC(NC(=O)c1cc(COc2ccc(C)nc2)on1)c1ccc(C)cc1 (configuration not stated) | -43 | x | 14 | -6 | -17 | x | x | x
CCc1ccc(Nc2n[n+](-c3ccccc3)c(-c3c(Cl)cccc3Cl)s2)cc1 | 30 | x | 45* | -2 | -18 | x | 60* | 73*
CCn1c(SCCOc2ccc(Cl)cc2)nnc1-c1cccs1 | -21 | 0 | 29* | -8 | -23 | 3 | 9 | 31*
Nc1ncc(Br)cc1S(=O)(=O)NCCC(=O)N1CCN(c2ccccc2)CC1 | -22 | x | -3 | -1 | -13 | x | x | x
CCc1ccc(-n2c(SCC(=O)N3Cc4ccccc4CC3C(=O)O)nnc2-c2ccncc2)cc1 (configuration not stated) | -48 | -2 | 21* | -4 | -15 | -8 | 3 | -2
COc1ccc(/C(C)=N\NC(=O)c2ccc3c(c2)OCO3)cc1OC | -1 | 5 | 10 | 3 | -47 | 8 | x | x
CN1CCN(c2ccc(C(F)(F)F)cc2NC(=O)Nc2ccccc2)CC1 | 29 | x | 62* | 20 | -43 | x | 43* | 49*
COc1ccc2nc(C)cc(N3CCOCC3)c2c1 | 3 | 4 | 22* | 5 | -9 | 2 | -11 | -6
Nc1cccnc1Oc1ccc(F)cc1F | -2 | -3 | -13 | 2 | -19 | -1 | x | x
O=C(NCCC(=O)N1CCCCC1)c1ccc(Br)cc1 | -9 | x | -8 | 0 | -56 | x | x | x
Cc1ccccc1NC(=O)C1CCCN(c2ncnc3onc(-c4ccc(F)cc4)c23)C1 (configuration not stated) | -34 | x | 28* | 3 | 0 | x | 28* | 15
COC(=O)CNC(c1ccccc1)c1cc(C)ccc1NC(=O)CNC(=O)OCc1ccccc1 (configuration not stated) | -16 | 6 | 39* | 19 | 7 | 6 | 29* | 18
SMILES | FID counter | Ba/F3 V617F tox | GPR7 antagonist | IEC-6 tox | KLF5 inh | BaF3 parental | GPR7 antag conf | MCHR1 antag
CN(C)CCCN(C(=O)c1ccc(S(=O)(=O)N2CCc3ccccc3C2)cc1)c1nc2ccc(F)cc2s1 | 41* | x | 46* | 2 | -21 | x | 76* | 63*
CCCCN(CC)CCCNC(=S)Nc1ccc2nc(N3CCN(C)CC3)cc(C)c2c1 | 32 | 2 | -10 | 0 | -14 | 11 | x | x
COc1ccc(CCNCC(O)COc2cccc(Br)c2)cc1OC (configuration not stated) | 11 | 0 | 2 | -2 | 3 | -11 | x | x
CCc1cc(C(=O)OC)c(NC(=O)CCCC(=O)O)s1 | -10 | 1 | 26* | 1 | 0 | -1 | -3 | 0
CC(=O)C1=NN(c2ccc(Cl)cc2)C(c2ccc3c(c2)OCO3)N(C(C)=O)N1C (configuration not stated) | -30 | -2 | 8 | -7 | 7 | 5 | x | x
Cc1ccc(C)c(-n2c3nc(=O)[nH]c(=O)c-3cc3cc([N+](=O)[O-])ccc32)c1 | -11 | 16 | 22* | 14 | 5 | 56* | 42* | 43*
CCCc1noc2c1/C(=N\O)CC(c1ccccc1)C2 (configuration not stated) | -7 | 0 | 23* | 8 | -11 | 4 | 41* | 23*
CCC(C)c1ccc(NC(=O)NCCN2CCCCC2)cc1 (configuration not stated) | 24 | x | 32* | -1 | 5 | x | 1 | 4
Cc1cc(C)n(CC(=O)NNC(=O)CCCOc2ccc(Cl)cc2C)n1 | -30 | x | -18 | -6 | -20 | x | x | x
Nc1c(Cl)ncnc1NCc1cccnc1 | -4 | x | -15 | -2 | -39 | x | x | x
COc1ccc(CNc2nc(S(=O)(=O)c3ccccc3)c(Cl)s2)cc1OC | -21 | 1 | 34* | 2 | 15 | 8 | 35* | 54*
CCOc1ccccc1C(=O)Nc1nnc(COC)s1 | -9 | -2 | -11 | 8 | -39 | 4 | x | x
Cc1onc(-c2ccccc2)c1C(=O)Nc1ncc([N+](=O)[O-])s1 | -2 | x | 27* | 12 | -8 | x | 19 | 37*
COc1ccccc1NC(=O)c1ccc(-n2cncn2)nc1 | -3 | -2 | 5 | 1 | 11 | 0 | x | x
Cc1ccccc1N(CC(=O)NCc1ccc2c(c1)OCO2)C(=O)CCC(=O)Nc1ccccn1 | 1 | 5 | -7 | 0 | 5 | 11 | x | x
CCc1ccc(OCc2nnc(NC(=O)c3cccs3)s2)cc1 | 0 | -1 | 25* | 2 | -26 | 4 | -3 | -2
O=C(CN1CCCCC1)N/N=C/c1ccccc1Br | 5 | x | 30* | 0 | -15 | x | -4 | -6
CCCCC1CCC(C(=O)OC(C)C(=O)Nc2ccc(NC(C)=O)cc2)CC1 (configuration not stated) | -29 | x | -23 | -5 | -12 | x | x | x
